# Source: PubChem BioAssay AID1851 (National Center for Advancing Translational Sciences (NCATS), 2009)
# Screen size: about 16,000 compounds; about 5,100 (32%) were called active. Another 25% or so got no clear call; they are omitted. The list shows a part of the results. Values without a mark were called inactive. The call rests on the fitted dose curve; in most records, active means well fitted curve in the direction sought with a large enough effect; inconclusive means small, poorly fitted or top-dose-only effect, or effect the other way; inactive means no such curve, though single readings can be large or run the other way.
# Target: Cytochrome P450 3A4 (Homo sapiens) (UniProt P08684)
# Assay: Cytochrome panel assay with activity outcomes
# Settings: recombinant CYP, pro-luciferin dealkylation, luminescence, p450-cyp3a4; series mostly up to 57.1 µM
# Protocol: The P450 gene superfamily is involved in the metabolism and clearance of xenobiotics. This assay used various human CYP P450 isozymes to measure the dealkylation of various pro-luciferin substrates to luciferin. The luciferin is then measured by luminescence after the addition of a luciferase detection reagent. Pro-luciferin substrate concentration in the assay was equal to its KM for its CYP P450 isozyme. Inhibitors and some substrates limit the production of luciferin, and decrease measured luminescence.
# NCGC Assay Protocol Summary:
# 1, Reagent, 2 uL, Isozyme and Pro-Luciferin
# 2, Library compounds, 23 nl, 40 uM to 0.24 nM dilution series
# 3, Controls, 23 nl, Isozyme specific inhibitor
# 4, Reagent, 2 uL, NADPH regeneration solution
# 5, Incubation time, 60 min, Isozyme specific temperature
# 6, Reagent, 4ul, Detection reagent
# 7, Incubation time, 20 min, Isozyme specific temperature
# 8, Detection, 1 sec, ViewLux luminescent read
# The luciferase-based P450-GloTM Screening Systems were obtained from Promega (Madison, WI) for CYP 1A2 (V9770), CYP 2C9 (V9790), CYP2 C19 (V9880), CYP 2D6 (V9890), and CYP 3A4 Luciferin-PPXE (V9910) and were adapted for 1,536-well microplates and an automated protocol. The control compounds furafylline for 1A2 (F124), sulfaphenazole for CYP 2C9 (S0758), ketoconazole for CYP 2C19 (K1003), quinidine for 2D6 (Q3625), and ketoconazole for 3A4 (K1003) were purchased from Sigma Aldrich (St. Louis, MO). Recombinant P450 enzymes were obtained from baculovirus constructs expressed in insect cells (BD/Gentest).
# Medium-binding white solid Kalypsys plates used. Mixtures kept on ice. 1A2: 10 nM 1A2, 100 uM Luc-ME, 100 mM KPO4; 2C9: 10 nM 2C9, 100 uM Luc-H, 25 mM KPO4; 2C19: 5 nM 2C19, 10 uM Luc-H EGE, 50 mM KPO4; 2D6: 5 nM 2D6, 30 uM Luc-ME EGE, 100 mM KPO4; 3A4: 10 nM, 25 uM Luc-PPXE. All amounts are reflected in their final concentration, working concentration is 2x.
# NADPH regeneration solution: 1.3 mM NADP+, 3.3 mM glucose-6-phosphate, 3.3 mM MgCl2, 0.4 U/mL glucose-6-phosphate dehydrogenase for all isozymes, 200 mM KPO4 for 3A4. Mixture prepared at RT but kept on ice during automated run.
# RT incubation in auxilliary plate hotel for 1A2, 2D6, and 3A4; 37C for 2C9 and 2C19.
# Keywords: P450, CYP1A2, CYP2C19, CYP2C9, CYP2D6, CYP3A4, Luciferase, MLSMR, MLSCN, NIH Roadmap, qHTS, NCGC
# On the % scale 0 is the no-effect control and ±100 the full control effect.
# Cytochrome P450 3A4 (Homo sapiens), sequence (P08684 whole entry, looked up): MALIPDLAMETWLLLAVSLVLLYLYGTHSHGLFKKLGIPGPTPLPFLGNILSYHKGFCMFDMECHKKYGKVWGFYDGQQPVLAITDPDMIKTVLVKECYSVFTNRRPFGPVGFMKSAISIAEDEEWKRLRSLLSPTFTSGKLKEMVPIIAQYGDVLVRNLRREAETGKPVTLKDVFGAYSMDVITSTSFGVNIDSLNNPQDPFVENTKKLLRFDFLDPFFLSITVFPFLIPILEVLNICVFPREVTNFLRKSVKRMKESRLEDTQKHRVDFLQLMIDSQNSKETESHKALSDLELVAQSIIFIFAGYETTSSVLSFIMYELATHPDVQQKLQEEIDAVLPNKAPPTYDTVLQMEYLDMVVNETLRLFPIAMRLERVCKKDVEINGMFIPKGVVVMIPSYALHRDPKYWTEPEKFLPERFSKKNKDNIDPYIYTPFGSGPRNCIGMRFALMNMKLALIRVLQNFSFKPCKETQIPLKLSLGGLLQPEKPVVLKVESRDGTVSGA
Compound,"activity, negative = inhibition",AC50
COCCn1c(=O)c(-c2ccccc2)nc2cnc(Nc3ccccc3)nc21,–,12.6 µM (active)
CN(CCCNC(=O)c1cccn2c(=O)c3ccccc3nc12)Cc1ccccc1,–,1 µM (active)
O=c1ccn(-c2cccc(C(F)(F)F)c2)nc1-c1ccn(-c2ccccc2F)n1,–,10 µM (active)
CCCCCCN1Cc2ccccc2C1,–,inactive
CC(=O)NC1(c2cccc(F)c2)CCN(CC(=O)NC(C)C)CC1,–,inactive
CC(=O)N=c1sccn1CC(=O)c1ccc([N+](=O)[O-])cc1,–,4.47 µM (active)
O=C1c2ccccc2C(=O)N1CCCCN(C(=O)c1ccc([N+](=O)[O-])cc1)c1ccc(Cl)cc1,–,25.1 µM (active)
CC(C)C(O)(C(C)C)C(C)C,-4.9% [at 11.4 µM],–
O=C(NNC(=O)c1ccccc1-n1cccc1)c1ccc(Cl)c(Cl)c1,–,15.8 µM (active)
CCC(=O)Nc1cc2c(cc1C(=O)c1ccccc1)OCCO2,-4.4% [at 2.29 µM],–
O=c1c(-c2ccccc2)nc2cncnc2n1-c1ccccc1,–,inactive
FC(F)(F)c1ccccc1-c1ccc2ncnc(NCc3cccnc3)c2c1,–,1.58 µM (active)
COc1ccc(S(=O)(=O)N2CC3CCCN3c3ccc(C(F)(F)F)cc32)cc1 (stereo not given),–,1 µM (active)
COc1ccccc1-c1nccc(NCc2cccnc2)n1,–,2.51 µM (active)
CC(=O)NS(=O)(=O)c1ccc(NC(=O)NC2CCCCC2)cc1,–,inactive
FC(F)(F)c1cc(-c2ccco2)nc(NCCc2ccccc2)n1,0.414% [at 2.29 µM],–
COC(=O)C/C=C\[C@@H](C)[C@@H](/C=N\O[C@@H](C)c1cn([C@H](CO)Cc2ccccc2)nn1)OC,–,3.98 µM (active)
O=C(O)c1cccc(OCCO)c1,-12.1% [at 11.4 µM],–
CN(C)C(=O)c1ccc(-c2nc(NCc3cccnc3)c3ccccc3n2)cc1,–,12.6 µM (active)
O=C1CC[C@H](N2C(=O)c3ccccc3C2=O)C(=O)N1,–,inactive
CCOc1ccc(/C=C2\C(=O)c3ccccc3OC2c2ccccc2)cc1 (stereo not given),–,inactive
CCC(=O)O[C@H](CC(=O)O)C[N+](C)(C)C,–,inactive
NCCCCCC(=O)O,–,inactive
COc1ccc(NC(=O)c2cccs2)c([N+](=O)[O-])c1,–,14.1 µM (active)
CS(=O)(=O)N1CCC2(CC1)CN(Cc1nccs1)C2,–,inactive

Compound,"activity, negative = inhibition",AC50
CN(C)CCOC(=O)[C@@H](c1ccccc1)C1(O)CCCC1,-9.54% [at 25.6 µM],–
Cc1c(N(C)CS(=O)(=O)O)c(=O)n(-c2ccccc2)n1C,-3.01% [at 25.6 µM],–
CCN(CC(=O)O)CC(=O)O,0.0109% [at 11.4 µM],–
O=C(CSc1ccc(Cl)cc1)Nc1ccc(N2CCN(c3ccccc3)CC2)c(F)c1,–,inactive
COc1ccc(C(=O)N2CCC3(CCCN(Cc4ccncc4)C3)CC2)cc1,–,7.94 µM (active)
Cc1cccc(-c2c3c(=O)n(C)c(=O)n(C)c3cn2C2CCCCC2)c1,–,7.94 µM (active)
Cc1ccc(S(=O)(=O)N2CCC(C(=O)NCc3cccnc3)CC2)cc1,–,3.16 µM (active)
Cc1cc(C(=O)CSc2nnc(-c3ccccc3)o2)c(C)n1CC1COc2ccccc2O1 (stereo not given),–,2.24 µM (active)
CCN1CCCC1CNC(=O)CSCc1nc(-c2ccccc2C)oc1C (stereo not given),–,6.31 µM (active)
Nc1nc(N)c2nn(-c3ccc(C(=O)O)cc3)nc2n1,-6.41% [at 11.4 µM],–
Cc1cccc(CNc2cc(-c3ccc(C(=O)N(C)C)cc3)ncn2)c1,–,3.16 µM (active)
CN1CCN(c2ncnc3ccc(-c4cccnc4)cc23)CC1,–,15.8 µM (active)
Cn1ccnc1SCC(=O)Nc1sccc1C#N,–,14.1 µM (active)
C=CCSc1nc(Oc2ccccc2)c2sccc2n1,–,10 µM (active)
C=CCN=C(NC#N)SCc1ccccc1,-3.62% [at 2.29 µM],–
CS(=O)(=O)N1CCN(c2ccccc2NC(=O)c2ccc(Br)o2)CC1,–,15.8 µM (active)
COc1ccccc1CN1CCCC2(CCNCC2)C1,–,inactive
CCCCCC(=O)O[C@H](CC(=O)O)C[N+](C)(C)C,–,inactive
CNC(C)c1cc(OC)ccc1OC (stereo not given),–,inactive
Cn1c(CCN2CCCCC2)nc2cc([N+](=O)[O-])ccc21,–,inactive
CCCc1cc(=O)[nH]c(=S)[nH]1,-10.8% [at 25.6 µM],–
Nc1cc(C(=O)O)[nH]c(=O)n1,-11.2% [at 11.4 µM],–
CN1/C(=C\C(=O)COC(=O)Cn2nnc(-c3ccccc3)n2)C(C)(C)c2ccccc21,–,14.1 µM (active)
Cc1cc2c(cc1C)NC1=C(N2)O[C@H](c2c[nH]c3ccc(COc4ccccc4)cc23)C1=O,–,3.98 µM (active)
CCN1CCN(c2nc3c(c(=O)[nH]c(=O)n3C)n2CCCSc2ncccn2)CC1,–,inactive
